Activity calls are given as the source filed them. How the source made its calls: active means hit-call score of the fitted dose curve at least 0.9, where 1 is the maximum; inactive means score below 0.9.

Test [1] is described as follows: ATG_E_Box_CIS: Attagene CIS-FACTORIAL HepG2 Assay for human Enhancer Box (E-box) (AID 2282936). The settings on record: HepG2 E-box cis-reporter transcription, actives raise or lower the signal. In a few lines: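 Multiplexed CIS reporter system in transiently transfected HepG2 cells measures native transcription factor activity. Reporter RNA after 24 h exposure is profiled by RT-PCR-capillary electrophoresis.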

Test [2] in a line: ATG_M_61_CIS: Attagene CIS-FACTORIAL HepG2 Assay for M61 Transcription Factor (Internal Marker) (AID 2282937). The following applies: HepG2 Attagene CIS-FACTORIAL M61 internal marker reporter; actives raise or lower the signal. Summed up: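 Endogenous transcription factor activity in HepG2 is read through transiently transfected cis-element reporter units. After 24 h dosing, RNA undergoes reverse transcription, PCR and primer extension with 6-FAM before capillary electrophoresis; DMSO-referenced bidirectional fit.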

The nature of test [3]: ATG_EGR_CIS: Attagene CIS-FACTORIAL HepG2 Assay for human Early Growth Response 1 (EGR1) (AID 2282938). The settings on record: HepG2 Attagene CIS-FACTORIAL EGR reporter mRNA; actives raise or lower the signal. In a few lines: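 Activity is taken as induction or loss of reporter mRNA versus DMSO, fitted bidirectionally. Transcripts from cis-regulated reporter units in transiently transfected HepG2 were measured after 24 h by RT-PCR with capillary electrophoresis.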

A short description of test [4]: ATG_M_19_CIS: Attagene CIS-FACTORIAL HepG2 Assay for M19 Transcription Factor (Internal Marker) (AID 2282939). The following applies: HepG2 Attagene CIS-FACTORIAL M19 internal marker reporter; actives raise or lower the signal. Summed up: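 Background-control endpoint from a multiplexed HepG2 reporter panel. Cells carrying cis-regulated reporter constructs are treated 24 h, then reporter transcripts are amplified, fluorescently labelled and sized by capillary electrophoresis. DMSO defines baseline.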

The nature of test [5]: ATG_Ets_CIS: Attagene CIS-FACTORIAL HepG2 Assay for human Erythroblast Transformation Specific (ETS) (AID 2282941). The settings on record: HepG2 ETS cis-reporter transcription; AC50: actives raise or lower the signal unless noted; outcome: actives raise or lower the signal unless noted. Summed up: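 After transient cis-reporter transfection, HepG2 cells receive test chemical for 24 h. Reporter mRNA levels, measured by RT-PCR and capillary electrophoresis fluorescence, are analysed bidirectionally relative to the DMSO baseline.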

A short description of test [6]: ATG_FoxO_CIS: Attagene CIS-FACTORIAL HepG2 Assay for human Forkhead box O (FoxO) (AID 2282943). The following applies: HepG2 Attagene cis-reporter, FoxO element, mRNA; actives raise or lower the signal. In a few lines: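 Values reflect reporter mRNA induction or loss in HepG2 cells 24 h post-dosing, fitted bidirectionally with DMSO as negative control and baseline. Detection used RT-PCR and fluorescence capillary electrophoresis.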

Test [7] in a line: ATG_GATA_CIS: Attagene CIS-FACTORIAL HepG2 Assay for human GATA Binding Protein (AID 2282944). The following applies: HepG2 GATA cis-element reporter, Attagene multiplex mRNA; actives raise or lower the signal. Summed up: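 Endogenous transcription factor activity was captured through cis-promoter-driven reporters in transfected HepG2 cells. After 24 h exposure, reporter transcripts were quantified by RT-PCR with fluorescent capillary electrophoresis, and responses fitted both directions against DMSO.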

The nature of test [8]: ATG_GLI_CIS: Attagene CIS-FACTORIAL HepG2 Assay for human Zinc Finger Protein GLI1 (AID 2282945). The following applies: HepG2, Attagene cis-factorial reporter mRNA, GLI element; actives raise or lower the signal. Summed up: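 HepG2 cells transiently transfected with cis-promoter multiplexed reporter units report endogenous transcription factor activity. After 24 h chemical exposure, reporter mRNA was quantified by RT-PCR, 6-FAM labelling, HpaI digestion and capillary electrophoresis, with bidirectional fitting against DMSO.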

Test [9] concerns the target Bile acid receptor (Homo sapiens) (UniProt Q96RI1). In words: ATG_IR1_CIS: Attagene CIS-FACTORIAL HepG2 Assay for human Nuclear Receptor Subfamily 1 Group H Member 4 (NR1H4), IR1 submotif (AID 2282946). The settings on record: IR1 reporter transcription, actives raise or lower the signal. Summed up:
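Transient MRTU transfection, HepG2; 24 h dosing; RNA → RT-PCR → 6-FAM primer extension → HpaI digest → capillary electrophoresis fluorescence. Gain/loss of signal fitted relative to DMSO.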

Test [10] can be described thus: ATG_GRE_CIS: Attagene CIS-FACTORIAL HepG2 Assay for human Glucocorticoid Response Elements (GRE) (AID 2282947). The following applies: HepG2 GRE cis-reporter, Attagene multiplex mRNA; AC50: actives raise or lower the signal unless noted; outcome: actives raise or lower the signal unless noted. Summed up: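 Following 24 h chemical exposure of transiently transfected HepG2 cells, total RNA was reverse-transcribed and reporter cDNA amplified, fluorescently labelled and sized by capillary electrophoresis. Signal gain or loss was fitted relative to DMSO vehicle.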

Test [11] can be described thus: ATG_ISRE_CIS: Attagene CIS-FACTORIAL HepG2 Assay for human Interferon Regulatory Factor 1 (IRF1) binding to an Interferon-Stimulated Response Element (ISRE) (AID 2282948). The following applies: HepG2 ISRE cis-reporter (Attagene), mRNA transcription readout; actives raise or lower the signal. In a few lines:
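Quantitation relies on labelled RT-PCR fragments separated by capillary electrophoresis. Human HepG2 cells bearing cis-promoter reporter constructs were treated 24 h; DMSO served as baseline for bidirectional fitting.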

Test [12] in a line: ATG_M_32_CIS: Attagene CIS-FACTORIAL HepG2 Assay for M32 Transcription Factor (Internal Marker) (AID 2282949).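 Further: background control marker of the multiplexed CIS panel rather than a real target.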 The settings on record: HepG2 Attagene cis-factorial M32 reporter, mRNA; actives raise or lower the signal. Summed up: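 Fluorescent capillary electrophoresis peaks of HpaI-digested, FAM-labelled RT-PCR reporter products give the signal. Source: transiently transfected human liver HepG2 cells, 24 h after chemical dosing; bidirectional fitting against DMSO.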

Test [13] can be described thus: ATG_M_06_CIS: Attagene CIS-FACTORIAL HepG2 Assay for M06 Transcription Factor (Internal Marker) (AID 2282950). The following applies: HepG2 Attagene CIS-FACTORIAL M06 internal marker reporter; actives raise or lower the signal. Summed up: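 Steps: transfect HepG2 with multiplexed cis-element reporter constructs; dose chemical 24 h; extract RNA with DNase treatment; reverse-transcribe, PCR-amplify, 6-FAM label, HpaI digest; separate fragments by capillary electrophoresis. Activity fitted both directions versus DMSO.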

Test [14] deals with Hypoxia-inducible factor 1-alpha (Homo sapiens) (UniProt Q16665). In words: ATG_HIF1a_CIS: Attagene CIS-FACTORIAL HepG2 Assay for human Hypoxia Inducible Factor 1 (HIF1A) (AID 2282951). The following applies: HepG2 Attagene cis-factorial HIF1a reporter transcription; actives raise or lower the signal. In a few lines:
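Fluorescence intensity of capillary-separated, 6-FAM-labelled reporter amplicons gives mRNA induction in HepG2 cells carrying transfected cis-promoter reporter units; cells exposed 24 h, responses fitted up or down from DMSO.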

Test [15] addresses Hepatocyte nuclear factor 6 (Homo sapiens) (UniProt Q9UBC0). The test is described as follows: ATG_HNF6_CIS: Attagene CIS-FACTORIAL HepG2 Assay for human Hepatocyte Nuclear Factor 6 (HNF6) (AID 2282952). The following applies: HepG2 Attagene cis-factorial HNF6 reporter transcription; actives raise or lower the signal. In a few lines:
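HepG2, transient MRTU transfection (cis promoters); 24 h chemical exposure; total RNA → oligo(dT) RT → PCR → 6-FAM labelling → HpaI cut → CE; bidirectional fit vs DMSO.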

Test [16] has as its target Heat shock factor protein 1 (Homo sapiens) (UniProt Q00613). In words: ATG_HSE_CIS: Attagene CIS-FACTORIAL HepG2 Assay for human Heat Shock Transcription Factor 1 (HSE) (AID 2282953). The following applies: HepG2 HSE cis-reporter, Attagene RNA transcription; actives raise or lower the signal. Summed up: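 Cells were transfected with cis-element-driven reporter constructs, dosed for 24 h, then total RNA was reverse-transcribed and reporter cDNA amplified, FAM-labelled and digested with HpaI. Fragments were resolved by capillary electrophoresis; gain or loss was fitted against DMSO.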

Test [17] is described as follows: ATG_MRE_CIS: Attagene CIS-FACTORIAL HepG2 Assay for human Metal Responsive Element (MRE) (AID 2282954). The settings on record: HepG2 MRE cis-reporter transcription, Attagene multiplex; actives raise or lower the signal. In a few lines: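 Step one: transfect HepG2 with cis-regulated reporter units. Step two: dose 24 h. Step three: isolate RNA, RT-PCR, 6-FAM label, HpaI digest, capillary electrophoresis. Fit bidirectionally to DMSO.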

Test [18] can be described thus: ATG_PBREM_CIS: Attagene CIS-FACTORIAL HepG2 Assay for human Phenobarbital-responsive Enhancer Module (PBREM) (AID 2282955). The settings on record: HepG2 PBREM cis-reporter, Attagene multiplexed transcription; actives raise or lower the signal. Summed up: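 Cells were transfected with cis-element reporter units and treated for 24 h, after which RNA was extracted and reporter transcripts measured by RT-PCR and capillary electrophoresis.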

Test [19] deals with Hepatocyte nuclear factor 3-beta (Homo sapiens) (UniProt Q9Y261). In words: ATG_FoxA2_CIS: Attagene CIS-FACTORIAL HepG2 Assay for human Forkhead box A2 (FOXA2) (AID 2282942). The settings on record: HepG2 cis-reporter transcription factor activity, 24 h; actives raise or lower the signal. Summed up: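 Reporter transcript induction is measured by fluorescence after capillary electrophoresis of RT-PCR products from HepG2 cells exposed 24 h. Cis-regulated reporter units report endogenous factor activity; curves fitted both directions against DMSO.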
Sequence of Hepatocyte nuclear factor 3-beta (Homo sapiens) (Q9Y261 whole entry, looked up): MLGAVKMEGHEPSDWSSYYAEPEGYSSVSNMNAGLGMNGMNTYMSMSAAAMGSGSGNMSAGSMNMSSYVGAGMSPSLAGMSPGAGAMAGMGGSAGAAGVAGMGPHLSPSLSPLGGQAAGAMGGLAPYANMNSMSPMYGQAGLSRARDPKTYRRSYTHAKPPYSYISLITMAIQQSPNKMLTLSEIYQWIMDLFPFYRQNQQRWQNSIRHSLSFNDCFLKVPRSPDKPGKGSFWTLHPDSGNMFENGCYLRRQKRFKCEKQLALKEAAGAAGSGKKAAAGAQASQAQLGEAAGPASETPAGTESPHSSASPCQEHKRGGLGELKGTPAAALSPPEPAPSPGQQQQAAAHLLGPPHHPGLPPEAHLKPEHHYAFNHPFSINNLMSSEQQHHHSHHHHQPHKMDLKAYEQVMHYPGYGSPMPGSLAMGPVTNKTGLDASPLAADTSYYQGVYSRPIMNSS

Sequence of Heat shock factor protein 1 (Homo sapiens) (Q00613 whole entry, looked up, the tested form may be a part): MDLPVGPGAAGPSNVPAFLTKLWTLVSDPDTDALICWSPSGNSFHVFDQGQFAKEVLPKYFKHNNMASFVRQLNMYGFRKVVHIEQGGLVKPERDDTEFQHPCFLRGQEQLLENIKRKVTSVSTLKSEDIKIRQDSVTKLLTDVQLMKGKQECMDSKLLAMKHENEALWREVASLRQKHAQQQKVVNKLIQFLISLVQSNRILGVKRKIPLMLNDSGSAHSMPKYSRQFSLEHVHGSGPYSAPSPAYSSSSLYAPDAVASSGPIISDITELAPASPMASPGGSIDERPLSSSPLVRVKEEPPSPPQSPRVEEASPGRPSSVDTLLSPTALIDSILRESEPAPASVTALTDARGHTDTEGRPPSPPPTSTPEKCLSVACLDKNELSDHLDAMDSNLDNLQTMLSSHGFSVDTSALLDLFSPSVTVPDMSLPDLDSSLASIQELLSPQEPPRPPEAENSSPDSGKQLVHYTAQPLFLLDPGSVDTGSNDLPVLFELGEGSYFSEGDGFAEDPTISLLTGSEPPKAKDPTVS
Sequence of Hepatocyte nuclear factor 6 (Homo sapiens) (Q9UBC0 whole entry, looked up): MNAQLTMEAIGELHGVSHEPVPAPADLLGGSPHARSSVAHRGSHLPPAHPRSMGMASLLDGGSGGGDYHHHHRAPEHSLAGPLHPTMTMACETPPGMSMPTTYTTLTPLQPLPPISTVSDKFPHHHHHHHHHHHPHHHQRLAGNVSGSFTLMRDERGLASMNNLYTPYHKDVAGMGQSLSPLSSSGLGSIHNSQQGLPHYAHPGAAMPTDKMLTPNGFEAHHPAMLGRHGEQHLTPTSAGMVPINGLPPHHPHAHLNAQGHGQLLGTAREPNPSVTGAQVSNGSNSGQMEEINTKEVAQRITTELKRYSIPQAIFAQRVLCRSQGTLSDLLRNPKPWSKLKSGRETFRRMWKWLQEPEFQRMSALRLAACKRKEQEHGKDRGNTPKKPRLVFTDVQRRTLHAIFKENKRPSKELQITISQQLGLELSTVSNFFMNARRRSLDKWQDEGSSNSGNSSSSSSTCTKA
Sequence of Bile acid receptor (Homo sapiens) (Q96RI1 whole entry, looked up): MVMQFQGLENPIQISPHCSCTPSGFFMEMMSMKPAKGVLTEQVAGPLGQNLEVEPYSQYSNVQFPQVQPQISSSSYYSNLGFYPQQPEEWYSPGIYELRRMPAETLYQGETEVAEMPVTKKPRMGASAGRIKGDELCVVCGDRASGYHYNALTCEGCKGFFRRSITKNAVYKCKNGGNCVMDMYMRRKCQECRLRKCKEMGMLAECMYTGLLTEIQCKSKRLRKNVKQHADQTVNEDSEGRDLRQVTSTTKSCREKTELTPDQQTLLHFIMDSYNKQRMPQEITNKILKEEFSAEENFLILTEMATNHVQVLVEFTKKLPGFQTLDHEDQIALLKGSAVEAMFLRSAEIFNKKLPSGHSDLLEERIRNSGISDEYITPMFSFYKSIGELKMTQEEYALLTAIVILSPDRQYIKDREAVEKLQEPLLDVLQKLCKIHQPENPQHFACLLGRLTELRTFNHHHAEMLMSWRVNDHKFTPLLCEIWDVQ
Sequence of Hypoxia-inducible factor 1-alpha (Homo sapiens) (Q16665 whole entry, looked up): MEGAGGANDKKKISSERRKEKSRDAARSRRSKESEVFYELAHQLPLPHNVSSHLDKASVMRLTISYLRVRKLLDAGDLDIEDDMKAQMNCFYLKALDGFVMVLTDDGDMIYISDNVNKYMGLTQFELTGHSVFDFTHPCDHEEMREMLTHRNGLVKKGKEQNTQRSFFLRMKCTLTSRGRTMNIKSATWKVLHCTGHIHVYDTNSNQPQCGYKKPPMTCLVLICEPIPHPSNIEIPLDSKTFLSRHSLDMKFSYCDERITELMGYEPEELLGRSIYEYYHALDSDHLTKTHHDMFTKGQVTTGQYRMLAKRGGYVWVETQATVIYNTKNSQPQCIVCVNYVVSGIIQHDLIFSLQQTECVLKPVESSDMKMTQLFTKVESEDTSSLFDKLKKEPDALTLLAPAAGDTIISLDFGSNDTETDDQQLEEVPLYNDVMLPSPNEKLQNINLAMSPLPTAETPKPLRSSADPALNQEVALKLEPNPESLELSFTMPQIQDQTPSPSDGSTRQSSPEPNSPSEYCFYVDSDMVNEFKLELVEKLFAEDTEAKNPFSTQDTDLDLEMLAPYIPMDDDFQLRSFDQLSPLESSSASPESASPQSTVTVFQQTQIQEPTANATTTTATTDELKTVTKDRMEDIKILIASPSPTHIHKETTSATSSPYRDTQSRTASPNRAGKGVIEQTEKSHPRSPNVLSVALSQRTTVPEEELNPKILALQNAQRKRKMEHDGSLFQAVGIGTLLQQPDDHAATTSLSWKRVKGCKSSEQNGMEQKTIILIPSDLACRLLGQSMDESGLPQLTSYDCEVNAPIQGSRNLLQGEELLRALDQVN

`C=CC(=O)OCCN(CC)CC`: the AC50 in test [1] is 37 µM (active); in [3], 54.4 µM (active); in test [11] it was 44.3 µM (active); in test [16] it was 152 µM (active); in [17], 62.9 µM (active). The call in test [2], in test [4], in test [5], in test [6], in test [7] and in test [8] was inactive. For the same compound, the outcome in test [9], in [10], in [12], in test [13], in test [14] and in test [15] was inactive. For the same compound, the result in [18] was inactive.

Regarding `O=S(=O)(O)c1ccccc1`, the outcome in test [1], in [2], in test [3], in test [4], in test [5] and in [6] was inactive. Also, the compound was called inactive in test [7], in test [8], in test [9], in test [10], in [11] and in test [12]. Also, the compound was called inactive in test [13], in test [14], in test [15], in [16] and in test [17].

As for `CCCCCc1ccc(O)cc1`, the result in test [1], in test [2], in test [3], in test [4], in test [5] and in test [6] was inactive. Also, the compound was classed as inactive in [7], in test [8], in [9], in test [10], in test [12] and in test [13]. For the same compound, the call in [14], in test [15], in [17] and in test [18] was inactive. For the same compound, in [16], the AC50 is 33.4 µM (active).

`CCO[Si](C)(C)OCC`: the outcome in test [1], in test [2], in [3], in test [4], in [5] and in test [6] was inactive. The call in [7], in [8], in test [9], in test [10], in test [11] and in test [12] was inactive. The result in test [13], in test [14], in test [15], in test [16], in test [17] and in test [18] was inactive.

For `O=C(Nc1cccc([N+](=O)[O-])c1)c1cc2ccccc2cc1O`, the outcome in [1], in test [2], in test [3], in [4], in test [5] and in test [19] was inactive. Besides, the compound was called inactive in test [6], in test [7], in test [8], in [9], in [10] and in [12]. Besides, the outcome in test [13], in test [14], in test [15], in [16] and in [17] was inactive. Moreover, the AC50 in test [18] is 3.64 µM (active).

On to `O=C(OC(=O)C(F)(F)C(F)(F)F)C(F)(F)C(F)(F)F`, for which the result in test [1], in [2], in test [3], in test [4], in [5] and in [6] was inactive. In addition, the compound was called inactive in [7], in test [8], in test [9], in [10], in [11] and in test [12]. Also, the call in [13], in test [14], in [15], in test [16], in [17] and in test [18] was inactive.

As for `O=C(O)C(=O)O`, the outcome in test [1], in test [2], in test [3], in test [4], in test [5] and in [19] was inactive. The compound was classed as inactive in [6], in test [7], in test [10], in test [11], in [12] and in [13]. Also, the compound was classed as inactive in test [14], in test [15], in [16], in test [17] and in test [18].

The values above are taken from PubChem BioAssay (EPA / NIEHS).
